# Results taken from PubChem BioAssay.
# The source made the active and inactive calls.
# Tests used:
# [1] = tested on: Plasmodium falciparum Sir2 (PF13_0152, Sir2A); assay: pfSir2 binders on small-molecule microarrays, primary screen, biochemical, small-molecule microarray, 635 nm fluorescence (AID 1098); details: small-molecule microarray binding, fluorescence 635 nm; higher = more signal;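 note: score merges spot fluorescence intensity with its signal-to-noise ratio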
# [2] = small-molecule microarray binders of probe aDKK1, primary screen, biochemical, biotinylated probe, 635/667 nm fluorescence (AID 1099); details: higher = more signal;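 note: score merges 667nm spot fluorescence with signal to noise across triplicate slides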
# [3] = small-molecule microarray binders of probe aCHRDL2, primary screen, biochemical, biotinylated probe, 635/667 nm fluorescence (AID 1100); details: higher = more signal
# [4] = splicing luciferase reporter signal modulators, primary screen, spliceosome inhibition project, cell-based, HEK293, splice +/- reporter (AID 1101); details: luminescence, 24 h, higher = more signal, called active from +8 up or from −8 down;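 note: HEK293 cells carrying a splicing-competent luciferase reporter gene; test concentration not given here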
# [5] = target: Fibroblast growth factor 10 (Homo sapiens) (UniProt O15520); assay: FGF10 binders on small-molecule microarrays, primary screen, biochemical, small-molecule microarray, 635 nm fluorescence (AID 1102); details: FGF10 binding, fluorescence 635 nm, higher = more signal
# Fibroblast growth factor 10 (Homo sapiens), sequence (O15520 whole entry, looked up): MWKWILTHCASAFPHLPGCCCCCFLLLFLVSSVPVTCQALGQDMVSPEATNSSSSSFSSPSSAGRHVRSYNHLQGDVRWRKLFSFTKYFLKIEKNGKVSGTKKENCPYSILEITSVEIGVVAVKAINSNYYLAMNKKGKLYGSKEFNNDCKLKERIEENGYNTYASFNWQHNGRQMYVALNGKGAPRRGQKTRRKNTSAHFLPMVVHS
# [6] = tested on: glycogen synthase kinase-3 (GSK3A per assay name; protocol says GSK3B); assay: GSK3 binders on small-molecule microarrays, primary screen, biochemical, small-molecule microarray, 635 nm fluorescence, GSK3A (AID 1103); details: small-molecule microarray binding, fluorescence 635 nm; higher = more signal; note: the record names both GSK3A and GSK3B
# [7] = target: Epidermal growth factor receptor (Homo sapiens) (UniProt P00533); assay: EGFR binders on small-molecule microarrays, primary screen, biochemical, small-molecule microarray, 635 nm fluorescence (AID 1104); details: EGFR binding, higher = more signal;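 note: score merges 667 nm emission intensity with spot signal to noise over triplicate slides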
# Epidermal growth factor receptor (Homo sapiens), sequence (P00533 whole entry, looked up): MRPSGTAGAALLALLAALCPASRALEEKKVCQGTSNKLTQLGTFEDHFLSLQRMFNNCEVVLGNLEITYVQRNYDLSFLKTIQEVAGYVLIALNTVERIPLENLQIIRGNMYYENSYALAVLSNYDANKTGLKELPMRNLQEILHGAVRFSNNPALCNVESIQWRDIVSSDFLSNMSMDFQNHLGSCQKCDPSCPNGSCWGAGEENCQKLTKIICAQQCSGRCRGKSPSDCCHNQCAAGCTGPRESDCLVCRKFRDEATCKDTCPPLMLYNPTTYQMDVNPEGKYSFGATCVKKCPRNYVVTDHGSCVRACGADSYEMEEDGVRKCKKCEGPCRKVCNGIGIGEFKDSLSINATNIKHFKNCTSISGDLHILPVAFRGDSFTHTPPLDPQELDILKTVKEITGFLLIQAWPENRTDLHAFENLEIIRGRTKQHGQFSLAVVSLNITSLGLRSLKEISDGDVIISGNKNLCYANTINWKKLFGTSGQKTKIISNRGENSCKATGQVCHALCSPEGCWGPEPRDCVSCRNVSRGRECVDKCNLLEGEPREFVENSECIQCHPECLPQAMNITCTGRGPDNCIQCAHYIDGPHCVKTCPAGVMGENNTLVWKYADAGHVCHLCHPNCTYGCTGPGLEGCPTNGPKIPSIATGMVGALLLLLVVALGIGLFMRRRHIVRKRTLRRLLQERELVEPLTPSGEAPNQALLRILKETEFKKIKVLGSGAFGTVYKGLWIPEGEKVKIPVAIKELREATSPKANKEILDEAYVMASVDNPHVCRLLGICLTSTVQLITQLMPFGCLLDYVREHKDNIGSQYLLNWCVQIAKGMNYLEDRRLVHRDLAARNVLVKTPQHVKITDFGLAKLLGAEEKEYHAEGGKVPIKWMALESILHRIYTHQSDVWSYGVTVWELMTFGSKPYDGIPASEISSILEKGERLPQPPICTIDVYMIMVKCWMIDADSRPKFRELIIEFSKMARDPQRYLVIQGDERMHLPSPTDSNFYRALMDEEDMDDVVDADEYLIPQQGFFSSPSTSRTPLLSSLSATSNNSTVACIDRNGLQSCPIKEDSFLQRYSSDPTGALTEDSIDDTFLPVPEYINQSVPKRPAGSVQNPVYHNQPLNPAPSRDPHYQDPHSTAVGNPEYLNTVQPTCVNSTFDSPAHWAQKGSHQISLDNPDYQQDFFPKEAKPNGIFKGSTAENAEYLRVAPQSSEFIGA
# [8] = target: Follistatin-related protein 3 (Homo sapiens) (UniProt O95633); assay: FSTL3 binders on small-molecule microarrays, primary screen, biochemical, small-molecule microarray, 635 nm fluorescence (AID 1105); details: FSTL3 binding, higher = more signal;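 note: score merges emission near 667 nm and signal to noise per printed spot across three slides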
# Follistatin-related protein 3 (Homo sapiens), sequence (O95633 whole entry, looked up): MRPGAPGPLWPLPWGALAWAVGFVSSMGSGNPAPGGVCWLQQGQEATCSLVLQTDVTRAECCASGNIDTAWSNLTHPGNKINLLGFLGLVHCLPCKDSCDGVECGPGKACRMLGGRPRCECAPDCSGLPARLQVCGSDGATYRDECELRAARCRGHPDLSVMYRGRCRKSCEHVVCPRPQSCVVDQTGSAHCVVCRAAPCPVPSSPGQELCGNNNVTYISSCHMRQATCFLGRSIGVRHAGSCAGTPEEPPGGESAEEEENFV
# [9] = target: Dickkopf-related protein 1 (Homo sapiens) (UniProt O94907); assay: DKK1 binders on small-molecule microarrays, primary screen, biochemical, small-molecule microarray, 635 nm fluorescence scan (AID 1106); details: DKK1 binding, higher = more signal;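 note: score merges emission near 667 nm with signal to noise over three replicate slides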
# Dickkopf-related protein 1 (Homo sapiens), sequence (O94907 whole entry, looked up): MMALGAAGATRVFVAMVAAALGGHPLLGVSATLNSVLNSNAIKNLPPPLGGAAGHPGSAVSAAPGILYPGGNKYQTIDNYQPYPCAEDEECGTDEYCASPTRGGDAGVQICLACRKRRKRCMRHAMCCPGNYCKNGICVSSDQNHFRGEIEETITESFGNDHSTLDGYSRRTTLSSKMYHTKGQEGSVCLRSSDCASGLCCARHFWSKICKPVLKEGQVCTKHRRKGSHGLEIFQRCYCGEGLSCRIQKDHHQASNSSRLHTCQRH
# [10] = tested on: Inhibin beta A chain (activin A); assay: INHBA (activin A) binders on microarrays, primary screen, biochemical, small-molecule microarray, 635 nm fluorescence scan (AID 1107); details: small-molecule microarray binding, higher = more signal;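 note: mouse activin A protein probed at 4.33 µg/mL on printed slides; score merges bound-protein fluorescence near 667 nm with spot signal-to-noise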
# [11] = tested on: Human papillomavirus type 1a protein E7 (residues 44-93); assay: HPV1a E7 fragment binders on microarrays, primary screen, biochemical, small-molecule microarray, residues 44-93, 635 nm fluorescence (AID 1108); details: small-molecule microarray binding, fluorescence 635 nm; higher = more signal;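 note: E7 fragment applied at 1 µg/mL in TBST for 1 h at 4 C; score combines spot fluorescence with its signal to noise ratio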
# [12] = modulators of HCV replicon luciferase signal, primary screen, HCV replication inhibitor project, Huh7 cells, luciferase reporter (AID 1109); details: 48 h, higher = more signal;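 note: huh7 hepatoma cells harbouring a luciferase neomycin HCV replicon reporter; luciferase luminescence as measure of HCV replicon replication; test concentration not given here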
# [13] = target: Left-right determination factor 2 (Homo sapiens) (UniProt O00292); assay: LEFTY2 binders on small-molecule microarrays, primary screen, biochemical, small-molecule microarray, 635 nm fluorescence scan (AID 1110); details: LEFTY2 binding, higher = more signal
# Left-right determination factor 2 (Homo sapiens), sequence (O00292 whole entry, looked up): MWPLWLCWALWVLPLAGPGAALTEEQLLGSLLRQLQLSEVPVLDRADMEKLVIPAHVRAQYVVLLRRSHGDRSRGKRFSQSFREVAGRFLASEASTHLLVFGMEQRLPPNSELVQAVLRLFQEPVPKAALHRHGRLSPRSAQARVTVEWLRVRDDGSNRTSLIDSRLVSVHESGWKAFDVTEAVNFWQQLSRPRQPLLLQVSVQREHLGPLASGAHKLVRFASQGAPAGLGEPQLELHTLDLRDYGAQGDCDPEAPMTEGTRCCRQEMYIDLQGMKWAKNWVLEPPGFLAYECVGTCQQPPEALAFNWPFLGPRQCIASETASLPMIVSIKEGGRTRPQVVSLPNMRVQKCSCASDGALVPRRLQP
# [14] = target: Calmodulin-1 (Homo sapiens) (UniProt P0DP23); assay: CALM1 binders on microarrays, EGTA buffer, profiling panel, biochemical, small-molecule microarray, Cy5-labelled CALM1 (AID 1111); details: Cy5-CALM1 binding fluorescence, higher = more signal;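 note: labelled calmodulin applied in Tris saline Tween buffer holding calcium plus EGTA and DTT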
# [15] = target: Calmodulin-1 (Homo sapiens) (UniProt P0DP23); assay: calcium-bound CALM1 binders on microarrays, profiling panel, artefact control for SMM control-protein annotation, biochemical, small-molecule microarray, Cy5-labelled CALM1, plus calcium (AID 1112); details: Cy5-CALM1 binding fluorescence, higher = more signal;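 note: score merges spot fluorescence with signal to noise from triplicate slides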
# [16] = small-molecule microarray binders of probe aWnt5a, primary screen, biochemical, biotinylated probe, 635/667 nm fluorescence (AID 1113); details: higher = more signal;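 note: score merges 667 nm fluorescence intensity with signal-to-noise per printed feature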
# [17] = small-molecule microarray binders of probe aShh, primary screen, biochemical, biotinylated probe, 635/667 nm fluorescence (AID 1114); details: higher = more signal;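 note: probe is biotin-labelled aShh protein from a stem cell growth factor screen; measures binding of labelled protein to compounds printed on the slide; score merges feature fluorescence at 667 nm with signal-to-noise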
# [18] = small-molecule microarray binders of probe aNog, primary screen, biochemical, biotinylated probe, 635/667 nm fluorescence (AID 1115); details: higher = more signal;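 note: probe is biotinylated aNog protein used at 0.15 µg/mL for 1 h at 4 C; z-score combines 667 nm fluorescence of each spot with its signal to noise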
# [19] = target: Torsin-1A-interacting protein 1 (Homo sapiens) (UniProt Q5JTV8); assay: LAP1 binders from COS7 cell lysate, primary screen, small-molecule microarray, 635/667 nm fluorescence (AID 1116); details: COS7-hLAP1 lysate binding, 635 nm fluorescence, higher = more signal
# Torsin-1A-interacting protein 1 (Homo sapiens), sequence (Q5JTV8 whole entry, looked up): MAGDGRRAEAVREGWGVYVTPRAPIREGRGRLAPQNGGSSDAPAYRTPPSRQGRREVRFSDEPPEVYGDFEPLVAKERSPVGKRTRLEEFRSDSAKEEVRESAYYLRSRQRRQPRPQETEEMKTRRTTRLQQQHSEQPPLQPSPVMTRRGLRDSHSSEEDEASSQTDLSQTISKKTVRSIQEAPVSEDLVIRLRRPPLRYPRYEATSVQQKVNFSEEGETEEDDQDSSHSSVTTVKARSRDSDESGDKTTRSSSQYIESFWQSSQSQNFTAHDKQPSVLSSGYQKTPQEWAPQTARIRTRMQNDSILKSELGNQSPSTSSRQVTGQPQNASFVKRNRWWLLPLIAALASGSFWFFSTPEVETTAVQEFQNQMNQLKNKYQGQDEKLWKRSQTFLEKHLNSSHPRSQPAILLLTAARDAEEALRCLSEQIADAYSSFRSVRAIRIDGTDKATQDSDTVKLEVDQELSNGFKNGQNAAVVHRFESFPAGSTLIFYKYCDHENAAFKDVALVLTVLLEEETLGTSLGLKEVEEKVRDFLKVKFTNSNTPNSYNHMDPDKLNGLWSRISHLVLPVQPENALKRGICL
# [20] = target: Alpha-bungarotoxin (Bungarus multicinctus) (UniProt P60615); assay: alpha-bungarotoxin binders on microarray, profiling panel, artefact control for SMM control protein annotation, biochemical, small-molecule microarray, Alexa647 label, 635/667 nm fluorescence (AID 1117); details: alpha-BTX-A647 binding fluorescence, higher = more signal
# Alpha-bungarotoxin (Bungarus multicinctus), sequence (P60615 whole entry, looked up): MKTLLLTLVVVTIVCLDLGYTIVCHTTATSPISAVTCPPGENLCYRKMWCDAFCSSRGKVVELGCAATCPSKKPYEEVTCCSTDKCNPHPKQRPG
SMILES,composite z-score [1],composite z-score [2],composite z-score [3],z-score [4],composite z-score [5],composite z-score [6],composite z-score [7],composite z-score [8],composite z-score [9],composite z-score [10],composite z-score [11],z-score [12],composite z-score [13],composite z-score [14],composite z-score [15],composite z-score [16],composite z-score [17],composite z-score [18],composite z-score [19],composite z-score [20]
O=C1[C@@]23C=C(Br)[C@H](C[C@@H]2COC3)[C@]12CO2,-1.5,-0.183,-0.188,1.91 (inactive),-0.573,-0.88,-1.24,-0.858,-0.297,1.69,-2.09,-1.96,-1.16,-1.01,-1.25,0.0388,-0.234,0.0256,-0.0722,-1.5
C=CCC(OC(C)=O)[C@@H]1[C@@H](N(Cc2ccc(-c3cccc(C(F)(F)F)c3)o2)C(=O)c2cccc3ccccc23)c2cc(OCCCO)ccc2N1C(=O)Cc1ccc2ccccc2c1 (stereo not given in full),0.25,0.102,0.291,-0.896 (inactive),0.0246,-1.07,-0.352,0.117,-0.282,0.95,-0.168,0.395,-0.648,0.0134,0.242,-0.0597,0.123,-0.398,0.0212,0.794
COc1ccc(NC(=O)O[C@H]2[C@H](OC(=O)c3cc4ccccc4[nH]3)[C@@H](OC(=O)c3cc4ccccc4[nH]3)[C@@H](OC)O[C@@H]2CO)cc1,1.24,-0.0147,0.358,-1.07 (inactive),0.523,0.212,-0.245,0.448,-0.011,0.287,-0.548,-1.98,0.046,0.467,-0.206,-0.0512,0.0121,-0.0612,1.04,0.243
COc1ccc([Si](C)(C)[C@@H]2[C@@H](CC(=O)N3Cc4ccccc4C[C@H]3CO)O[C@]3(C(=O)N(Cc4cccc(N5CCC5=O)c4)c4ccccc43)[C@H]2C)cc1,1.22,-0.0652,0.119,-0.432 (inactive),0.48,0.611,0.73,0.692,0.641,0.886,1.12,-3.58,0.558,0.18,0.0915,-0.1,-0.0709,0.0001,0.111,1.08
C#CCOc1ccc(C[C@@H](C(=O)OC)N(CC#C)[C@@H](/C=C/C2CC2)[C@H](O)Cc2ccccc2)cc1,-0.103,-0.285,0.846,0.0683 (inactive),-0.327,-0.829,-0.92,-0.806,-0.429,0.899,-0.802,-2.06,-0.336,-1.1,-1.69,-0.2,-0.221,-0.337,0.255,-0.335
O=C(NC1CC1)[C@@H]1c2ccccc2C(=O)N(Cc2cc(F)cc(C(F)(F)F)c2)[C@H]1c1ccc(CO)cc1,1.62,-0.284,0.447,0.191 (inactive),-0.216,0.296,-1.18,-0.317,-0.666,-0.142,0.558,-0.509,-1.05,-0.768,-0.628,-0.161,-0.0709,0.0308,0.0706,-0.405
CCCC[C@@H]1C[C@H]1[C@@H](NC(=O)c1cccnc1)c1ccc(Cl)cc1,-1.89,0.636,1.38,-2.46 (inactive),-2.18,-2.37,-2.19,-2.37,-2.48,0.0159,-1.05,-2.14,-2.99,0.867,1.69,-0.191,-0.509,0.526,-0.553,-1.36
C=C(CCCC)C(=O)CC[C@H](OC(=O)c1cccnc1)c1ccc(OCCO)cc1,0.142,-0.117,0.27,0.98 (inactive),-0.0659,-0.0084,-0.317,-0.173,0.183,0.877,-0.574,-3.61,-0.327,-0.556,-0.736,-0.0455,0.296,0.406,0.656,0.551
CC(C)NC(=O)[C@@]1(Cc2ccccc2I)c2ccccc2C(=O)N(Cc2ccccc2Cl)[C@H]1c1ccc(CO)cc1,0.972,0.13,0.156,-0.833 (inactive),1.1,1.16,0.355,0.575,0.533,0.529,1.37,-1.97,0.45,0.789,-0.129,0.0077,0.0062,0.0139,0.795,1.28
COCCOC(=O)N1C(=O)[C@@]2(c3cc(C#CC4=CCCCC4)ccc31)[C@H](C(N)=O)[C@H]1C(=O)O[C@H](c3ccccc3)[C@H](c3ccccc3)N1[C@@H]2c1ccc(O)cc1,1.61,0.0331,0.275,-1.18 (inactive),1.15,0.96,0.586,0.829,0.318,0.787,1.13,-1.76,0.959,1.16,-0.308,-0.107,-0.0362,-0.0956,0.923,1.51
C=CCNC(=O)[C@@H]1[C@H]2C(=O)O[C@H](c3ccccc3)[C@H](c3ccccc3)N2[C@H](c2ccc(OCCO)cc2)[C@@]12C(=O)N(C(=O)OCCOC)c1ccc(C#CCC(C(=O)OC)C(=O)OC)cc12,1.32,0.951,0.328,1.01 (inactive),1.07,1.28,0.719,1.1,1.29,-0.0578,0.805,-1.5,0.969,1.61,0.105,-0.0302,0.199,0.804,1.03,1.26
CC(C)N1CC=CC23O[C@@H]4C=CCOC(=O)[C@@H]4[C@H]2C(=O)N(CCCCCO)[C@@H]3C1=O (stereo not given in full),0.818,-0.288,0.248,-1.54 (inactive),-0.927,-0.69,-0.0616,-0.266,-0.758,0.66,-0.608,-0.147,-0.624,0.0459,0.395,-0.18,0.0723,-0.198,1.33,-0.35
C=C(CCCC)/C(=C/C[C@H](OC(=O)c1ccncc1)c1ccc(OCCO)cc1)c1cc(C(=O)OC)ccc1OC,0.694,-0.172,-0.116,-1.14 (inactive),0.752,-0.139,0.053,0.14,0.204,1.29,1.09,-2.01,0.318,0.226,0.176,0.0491,0.216,-0.158,1.26,0.378
CCOC(=O)C1=C[C@@H](C(C)C)N(S(=O)(=O)c2ccc(C)cc2)[C@H]1c1ccccc1F,0.906,0.398,0.603,1.2 (inactive),0.668,0.791,0.6,0.965,0.336,0.442,1.34,-2.04,0.605,1.74,0.0462,-0.001,0.116,0.541,1.08,1.39
COc1ccc([C@H]2C[C@H]3C(Br)=C[C@@]2(CO)C(=O)[C@]32CO2)cc1,-0.194,-0.118,0.565,-0.206 (inactive),-0.0884,-0.516,0.197,-0.387,-0.198,1.32,-0.368,-2.02,0.122,-0.282,-0.38,0.0286,-0.262,-0.0827,0.291,0.0471
